Counter-ions that a name gives are not always drawn.
Key:
Settings in all cases: incubation time: 27 h, anaerobic, 37 °C;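 for the amine columns active = adjusted P below 0.05 in both replicates with a change the same way and a mean fold change under 0.8 or over 1.25; inactive = the rest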
[1] = tested on: Clostridium sporogenes DSM 1664; test: growth (OD595) fold change vs plate DMSO controls (fold change (ratio)); higher = more growth
Procedure, shortened: (§1)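 Growth is the fold change relative to the median of plate DMSO controls. Readings came from anaerobic mGAM cultures in 96-well plates grown for 27 h at 37 °C and read at 595 nm. They were blank-subtracted, corrected for compound background with 20 µM compound solutions in water, and converted to OD with a calibration factor of 5. Values are means of 2 biological replicates, and fold changes above 1.5 were set to NA.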

Escherichia coli IAI1 [2] = test: as above
Procedure, shortened: as §1

[3] = tested on: Klebsiella aerogenes DSM 30053; test: as above
Procedure, shortened: as §1

[4] = tested on: Ruminococcus gnavus DSM 108212; test: as above
Procedure, shortened: as §1

[5] = tested on: Klebsiella aerogenes DSM 30053; test: fold change of Histamine concentration vs plate DMSO controls (fold change (ratio)); higher = more amine produced, active = hit call of the paper (significant change in both replicates, either direction)
Procedure, shortened: (§2)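 Using LC–triple-quadrupole MS with dynamic MRM, amines were quantified against external calibration curves and corrected for drift within each batch. Samples were whole anaerobic mGAM cultures of four gut strains, grown 27 h at 37 °C from OD 0.1 before 1:1 dilution, extracted with cold acetonitrile/methanol containing 0.1% formic acid and centrifuged. Compounds were present at 20 µM final (sweeteners at 50 µM final). The numbers are fold changes versus plate DMSO controls, each the mean of 2 biological replicates.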

[6] = tested on: Clostridium sporogenes DSM 1664; test: fold change of Tryptamine concentration vs plate DMSO controls (fold change (ratio)); higher = more amine produced, active = hit call of the paper (significant change in both replicates, either direction)
Procedure, shortened: as §2

[7] = tested on: Ruminococcus gnavus DSM 108212; test: as above
Procedure, shortened: as §2

Escherichia coli IAI1 [8] = test: fold change of Putrescine concentration vs plate DMSO controls (fold change (ratio)); higher = more amine produced, active = hit call of the paper (significant change in both replicates, either direction)
Procedure, shortened: as §2

[9] = tested on: Klebsiella aerogenes DSM 30053; test: as above
Procedure, shortened: as §2

Escherichia coli IAI1 [10] = test: fold change of Cadaverine concentration vs plate DMSO controls (fold change (ratio)); higher = more amine produced, active = hit call of the paper (significant change in both replicates, either direction)
Procedure, shortened: as §2

[11] = tested on: Klebsiella aerogenes DSM 30053; test: as above
Procedure, shortened: as §2

[12] = tested on: Ruminococcus gnavus DSM 108212; test: fold change of 2-Phenylethylamine concentration vs plate DMSO controls (fold change (ratio)); higher = more amine produced, active = hit call of the paper (significant change in both replicates, either direction)
Procedure, shortened: as §2

Row | Compound | growth [1] | growth (Escherichia coli IAI1 [2]) | growth [3] | growth [4] | fold change of Histamine concentration [5] | fold change of Tryptamine concentration [6] | fold change of Tryptamine concentration [7] | fold change of Putrescine concentration (Escherichia coli IAI1 [8]) | fold change of Putrescine concentration [9] | fold change of Cadaverine concentration (Escherichia coli IAI1 [10]) | fold change of Cadaverine concentration [11] | fold change of 2-Phenylethylamine concentration [12]
1 | OCCOCCN1CCN(C(c2ccccc2)c2ccc(Cl)cc2)CC1 (stereo not drawn) [Hydroxyzine dihydrochloride] (20 µM) | 1.07 | 1.01 | 1.05 | 0.906 | 0.909 (inactive) | 1.01 (inactive) | 1.02 (inactive) | 0.98 (inactive) | 0.966 (inactive) | 0.968 (inactive) | 1.02 (inactive) | 1.06 (inactive)
2 | CO/N=C(\C(=O)N[C@@H]1C(=O)N2C(C(=O)[O-])=C(C[n+]3ccn4ncccc43)CS[C@H]12)c1nsc(N)n1 [Cefozopran hydrochloride] (20 µM) | 0 | 0.102 | 0.153 | 0.0221 | 1.35 (active) | 0.0264 (active) | 0.0903 (active) | 2.2 (active) | 0.898 (inactive) | 2 (active) | 1.05 (inactive) | 0.0687 (active)
3 | CCC(=O)OCC(=O)[C@@]1(OC(=O)CC)[C@@H](C)C[C@H]2[C@@H]3CCC4=CC(=O)C=C[C@]4(C)[C@@]3(Cl)[C@@H](O)C[C@@]21C [Beclomethasone dipropionate] (20 µM) | 1.19 | 0.997 | 1.04 | 1.22 | 1 (inactive) | 1.01 (inactive) | 0.937 (inactive) | 0.954 (inactive) | 1.01 (inactive) | 1.02 (inactive) | 0.995 (inactive) | 0.921 (inactive)
4 | CC(=O)Nc1c(I)c(NC(C)=O)c(I)c(C(=O)O)c1I [Diatrizoic acid dihydrate] (20 µM) | 1.28 | 1.05 | 1.01 | 0.851 | 1.03 (inactive) | 0.947 (inactive) | 1.05 (inactive) | 1.07 (inactive) | 0.983 (inactive) | 1.01 (inactive) | 0.988 (inactive) | 1.01 (inactive)
5 | COCC1=C(C(=O)OC(C)OC(=O)OC(C)C)N2C(=O)[C@@H](NC(=O)/C(=N\OC)c3csc(N)n3)[C@H]2SC1 (stereo partly drawn) [Cefpodoxime proxetil] (20 µM) | 1.05 | 1.01 | 1.04 | 1.18 | 1.06 (inactive) | 0.946 (inactive) | 0.622 (inactive) | 0.972 (inactive) | 1.03 (inactive) | 1.43 (active) | 0.986 (inactive) | 0.605 (inactive)
6 | CC[C@H](C)C(=O)O[C@H]1C[C@@H](C)C=C2C=C[C@H](C)[C@H](CC[C@@H]3C[C@@H](O)CC(=O)O3)[C@H]21 [Lovastatin] (20 µM) | 1.13 | 1 | 0.995 | 1.16 | 1.05 (inactive) | 0.945 (inactive) | 0.995 (inactive) | 0.975 (inactive) | 1.02 (inactive) | 1.01 (inactive) | 0.999 (inactive) | 0.984 (inactive)
7 | O=C1Cc2cc(CCN3CCN(c4nsc5ccccc45)CC3)c(Cl)cc2N1 [Ziprasidone  hydrochloride monohydrate] (20 µM) | 1.09 | 1.06 | 1.03 | 1.23 | 1.23 (inactive) | 0.998 (inactive) | 0.712 (active) | 1.12 (inactive) | 1.1 (inactive) | 1.08 (inactive) | 1.06 (inactive) | 0.771 (active)
8 | CNCCCC1c2ccccc2C=Cc2ccccc21 [Protriptyline hydrochloride] (20 µM) | 0.921 | 1.01 | 0.958 | 0.968 | 1.02 (inactive) | 1.12 (inactive) | 0.848 (inactive) | 1.17 (inactive) | 1.02 (inactive) | 1.12 (inactive) | 0.998 (inactive) | 0.829 (inactive)
9 | NC1CCN(c2nc3c(cc2F)c(=O)c(C(=O)O)cn3-c2ccc(F)cc2F)C1 (stereo not drawn) [Tosufloxacin hydrochloride] (20 µM) | 0.0344 | 0.0566 | 0.173 | 1.45 | 0.0712 (active) | 0.0441 (active) | 0.532 (active) | 0.811 (inactive) | 0.642 (active) | 0.192 (active) | 0.978 (inactive) | 0.615 (active)
10 | Oc1c(I)cc(Cl)c2cccnc12 [Clioquinol] (20 µM) | 0.876 | 0.817 | 0.978 | 0.671 | 1.03 (inactive) | 0.976 (inactive) | 0.628 (active) | 0.906 (inactive) | 1.01 (inactive) | 1.09 (inactive) | 0.991 (inactive) | 0.809 (inactive)
11 | OC[C@@H](O)[C@@H](O[C@H]1O[C@H](CO)[C@@H](O)[C@H](O)[C@H]1O)[C@H](O)[C@@H](O)CO [Maltitol] (50 µM) | 1 | 0.988 | 1.02 | 0.976 | 1 (inactive) | 1.01 (inactive) | 0.988 (inactive) | 1.05 (inactive) | 1.02 (inactive) | 1.04 (inactive) | 1.01 (inactive) | 0.941 (inactive)
12 | Nc1nc2n[nH]nc2c(=O)[nH]1 [Azaguanine-8] (20 µM) | 0.886 | 1.05 | 1.01 | 0.846 | 1.04 (inactive) | 0.988 (inactive) | 0.924 (inactive) | 1.01 (inactive) | 0.968 (inactive) | 1.01 (inactive) | 1.03 (inactive) | 0.882 (inactive)
13 | Cc1ccccc1N1C(=O)c2cc(S(N)(=O)=O)c(Cl)cc2NC1C (stereo not drawn) [Metolazone] (20 µM) | 1.14 | 0.984 | 1.02 | 1.07 | 1.04 (inactive) | 0.993 (inactive) | 1.03 (inactive) | 1.02 (inactive) | 0.995 (inactive) | 0.977 (inactive) | 0.993 (inactive) | 1.04 (inactive)
14 | CCN(CC)C(=O)N1CCN(C)CC1 [Diethylcarbamazine citrate] (20 µM) | 1.12 | 0.975 | 1.04 | 0.977 | 0.954 (inactive) | 1.03 (inactive) | 0.976 (inactive) | 0.988 (inactive) | 0.985 (inactive) | 1.02 (inactive) | 1 (inactive) | 0.905 (inactive)
15 | CSc1nc2cc(Cl)c(Oc3cccc(Cl)c3Cl)cc2[nH]1 [Triclabendazole] (20 µM) | 0.189 | 1.07 | 0.985 | 0.767 | 1.04 (inactive) | 0.0552 (active) | 0.514 (active) | 0.907 (inactive) | 0.984 (inactive) | 1.01 (inactive) | 1.04 (inactive) | 0.671 (inactive)
16 | [S] (20 µM) | 1.07 | 0.919 | 0.964 | 0.976 | 0.924 (inactive) | 0.999 (inactive) | 1.01 (inactive) | 1.02 (inactive) | 0.962 (inactive) | 0.951 (inactive) | 1 (inactive) | 1.02 (inactive)
17 | NC[C@@H]1O[C@@H](O[C@H]2[C@H](O)[C@@H](O[C@H]3O[C@H](CO)[C@@H](O)[C@H](N)[C@H]3O)[C@H](N)C[C@@H]2N)[C@@H](O)[C@H](O)[C@H]1O [Kanamycin A sulfate] (20 µM) | 1.05 | 1.02 | 1.02 | 1.09 | 0.907 (inactive) | 1.06 (inactive) | 1.01 (inactive) | 1.02 (inactive) | 0.977 (inactive) | 0.97 (inactive) | 1.02 (inactive) | 1.03 (inactive)
18 | O=C1[C@H](CC[C@H](O)c2ccc(F)cc2)[C@@H](c2ccc(O)cc2)N1c1ccc(F)cc1 [Ezetimibe] (20 µM) | 1.3 | 1.1 | 1.02 | 0.955 | 0.972 (inactive) | 0.796 (inactive) | 0.858 (inactive) | 1.02 (inactive) | 1 (inactive) | 0.987 (inactive) | 0.992 (inactive) | 0.832 (inactive)
19 | NC[C@H]1CC[C@H](C(=O)O)CC1 [Tranexamic acid] (20 µM) | 1.06 | 1.02 | 1 | 1.14 | 0.965 (inactive) | 1.03 (inactive) | 0.85 (inactive) | 0.977 (inactive) | 1.01 (inactive) | 1.01 (inactive) | 1.01 (inactive) | 0.849 (inactive)
20 | Nc1nc(=O)c2c([nH]1)NC[C@@H](CNc1ccc(C(=O)N[C@@H](CCC(=O)O)C(=O)O)cc1)N2C=O [Folinic acid calcium salt] (20 µM) | 0.975 | 0.979 | 0.993 | 0.963 | 0.976 (inactive) | 1.02 (inactive) | 0.944 (inactive) | 1.05 (inactive) | 0.998 (inactive) | 0.962 (inactive) | 0.999 (inactive) | 0.882 (inactive)
21 | Cc1cc(NS(=O)(=O)c2ccc(N)cc2)no1 [Sulfamethoxazole] (20 µM) | 1.01 | 1.11 | 1.06 | 0.913 | 1.12 (inactive) | 0.999 (inactive) | 1.01 (inactive) | 1.13 (inactive) | 1.03 (inactive) | 0.911 (inactive) | 1 (inactive) | 0.978 (inactive)
22 | CCC[C@@H]1C[C@@H](C(=O)N[C@@H]([C@H]2O[C@H](SC)[C@H](OP(=O)(O)O)[C@@H](O)[C@H]2O)[C@H](C)Cl)N(C)C1 [Clindamycin Phosphate] (20 µM) | 0.836 | 1.04 | 0.998 | 0.709 | 1.01 (inactive) | 0.917 (inactive) | 0.844 (inactive) | 1.02 (inactive) | 1.01 (inactive) | 0.987 (inactive) | 0.999 (inactive) | 0.86 (inactive)
23 | CC1=C(/C=C/C(C)=C/C=C/C(C)=C/C(=O)O)C(C)(C)CCC1 [Retinoic acid] (20 µM) | 1.05 | 0.973 | 1.1 | 1.04 | 0.947 (inactive) | 1.03 (inactive) | 1.03 (inactive) | 1.01 (inactive) | 1.02 (inactive) | 0.989 (inactive) | 1.01 (inactive) | 0.997 (inactive)
24 | CCOc1ccccc1OCCN[C@H](C)Cc1ccc(OC)c(S(N)(=O)=O)c1 [(R)-Tamsulosin hydrochloride] (20 µM) | 0.839 | 0.964 | 1.03 | 1.01 | 0.94 (inactive) | 0.98 (inactive) | 1.02 (inactive) | 1 (inactive) | 1.01 (inactive) | 1.01 (inactive) | 1 (inactive) | 0.976 (inactive)

Reference: the supplement of paper PMC12494721
